This experiment has as its system Plasmodium falciparum NF54/iGP1_RE9H ulg8 stage V gametocytes. As to the kind of experiment: gametocyte viability (luciferase signal relative to DMSO control) (% of DMSO control); higher = less gametocytocidal activity, active = 50 or less. The settings on record: exposure time: 72 h. The method in brief:
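Viability was calculated relative to the mean of DMSO vehicle wells on each plate. Day-12 stage V gametocytes of line NF54/iGP1_RE9Hulg8 (~2.5% gametocytemia, 3% hematocrit, 0.5% Albumax II medium) were exposed in 96-well plates to compounds at final 10 µM or 1 µM, one well each, for 72 h at 37 °C. Luminescence was then read on an IVIS Lumina II after D-luciferin addition.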

Here are results for 55 molecules from the supplement of paper PMC12297408.

Where a name gives a salt, the structure may show the parent alone. The whole screen tested about 1,300 compounds, of which about 40 (3%) showed activity. The entries come from a sample that favours actives as a whole. Unmarked numbers belong to inactive results.

With `CC1=C(/C=C/C(C)=C/C=C/C(C)=C/C(=O)O)C(C)(C)CCC1` [Retinoic acid], the gametocyte viability (concentration: 1 µM) is 82.1 and the gametocyte viability (concentration: 10 µM) was 64.
The matching figures for `S=c1[nH]cnc2nc[nH]c12` [Mercaptopurine]: 82.1 and 84.9.
For `Cc1cc(C2CCCCC2)n(O)c(=O)c1` [Ciclopirox ethanolamine] the same measures were 85.5 and 86.8.
On to `CN(C)CCc1c[nH]c2ccc(Cn3cncn3)cc12` [Rizatriptan benzoate], for which the gametocyte viability was 84.2 (concentration: 1 µM) and 84 (concentration: 10 µM).
The matching figures for `COc1ccc2[nH]cc(CCNC(C)=O)c2c1` [Melatonin]: 80.2 and 85.4.
The matching figures for `CC1(C)O[C@@H]2C[C@H]3[C@@H]4C[C@H](F)C5=CC(=O)C=C[C@]5(C)[C@H]4[C@@H](O)C[C@]3(C)[C@]2(C(=O)CO)O1` [Flunisolide]: 87.5 and 88.9.
The matching figures for `O=C1[C@H]2CCCC[C@H]2C(=O)N1CCCCN1CCN(c2nsc3ccccc23)CC1` [Perospirone]: 64.7 and 39.7 (active).
`CC(C)(C#N)c1cc(Cn2cncn2)cc(C(C)(C)C#N)c1` [Anastrozole]: the gametocyte viability is 77.6 (concentration: 1 µM) and 45.8 (active) (concentration: 10 µM).
As to `c1coc(CNc2ncnc3nc[nH]c23)c1` [6-Furfurylaminopurine], the gametocyte viability (concentration: 1 µM) was 86.5 and the gametocyte viability (concentration: 10 µM) was 75.6.
On to `CC(C)CN(C[C@@H](O)[C@H](Cc1ccccc1)NC(=O)O[C@H]1CO[C@H]2OCC[C@H]21)S(=O)(=O)c1ccc(N)cc1` [Darunavir], for which the gametocyte viability was 82.6 (concentration: 1 µM) and 81.5 (concentration: 10 µM).
For `Clc1ccccc1CN1CCc2sccc2C1` [Ticlopidine hydrochloride] the same measures were 96 and 93.2.
For `Cc1c(Cl)cccc1Nc1ccccc1C(=O)O` [Tolfenamic acid] the same measures were 83.6 and 90.8.
For `CCC(=O)OCC(=O)[C@@]1(OC(=O)CC)[C@H](C)C[C@H]2[C@H]3[C@H]([C@@H](O)C[C@@]21C)[C@@]1(C)C=CC(=O)C=C1C[C@H]3Cl` [Alclometasone dipropionate], the gametocyte viability runs as follows: (concentration: 1 µM) 83.6; (concentration: 10 µM) 78.3.
The matching figures for `Cc1scc2c1N(C(=O)CN1CCN(C)CC1)c1ccccc1NC2=O` [Telenzepine dihydrochloride]: 97.8 and 96.3.
The matching figures for `CCN(CCCc1ccccc1)CCCc1ccccc1` [Alverine citrate salt]: 82.3 and 82.
Consider `CCSc1ccc2c(c1)N(CCCN1CCN(C)CC1)c1ccccc1S2` [Thiethylperazine dimalate], for which the gametocyte viability is 83.3 (concentration: 1 µM) and 32.4 (active) (concentration: 10 µM).
For `OCCN1CCN(CCCN2c3ccccc3Sc3ccc(C(F)(F)F)cc32)CC1` [Fluphenazine dihydrochloride] the same measures were 89.1 and 68.1.
For `N=C(NCCCCCCNC(=N)NC(=N)Nc1ccc(Cl)cc1)NC(=N)Nc1ccc(Cl)cc1` [Chlorhexidine], the gametocyte viability by setting is: (concentration: 1 µM) 92.1; (concentration: 10 µM) 1.08 (active).
For the molecule `CN(C)[C@@H]1C(=O)C(C(=O)NCNCCCC[C@H](N)C(=O)O)=C(O)[C@@]2(O)C(=O)C3=C(O)c4c(O)cccc4[C@@](C)(O)[C@H]3C[C@@H]12` [Lymecycline], the gametocyte viability is 88.7 (concentration: 1 µM) and 84.6 (concentration: 10 µM).
For `CC(C)NCC(O)c1ccc(O)c(O)c1` (single isomer, unassigned; (+)) [(+)-Isoproterenol (+)-bitartrate salt] the same measures were 100 and 97.8.
The matching figures for `CN(C)CCOC(c1ccccc1)c1ccccc1.Cn1c(=O)c2[nH]c(Cl)nc2n(C)c1=O` [Dimenhydrinate]: 89 and 94.
The matching figures for `COc1cc(C(=O)OCCCN2CCCN(CCCOC(=O)c3cc(OC)c(OC)c(OC)c3)CC2)cc(OC)c1OC` [Dilazep dihydrochloride]: 85.4 and 94.7.
Regarding `CCCCC1C(=O)N(c2ccccc2)N(c2ccccc2)C1=O` [Phenylbutazone], the gametocyte viability is 91 (concentration: 1 µM) and 85.4 (concentration: 10 µM).
The matching figures for `C[C@]12CCC(=O)C=C1C=C[C@@H]1[C@@H]2CC[C@@]2(C)[C@H]1CC[C@@]21CCC(=O)O1` [Canrenone]: 80 and 83.7.
For `CN(Cc1cnc2nc(N)nc(N)c2n1)c1ccc(C(=O)N[C@@H](CCC(=O)O)C(=O)O)cc1` [Methotrexate] the same measures were 91.4 and 87.9.
The matching figures for `CN(Cc1cnc2nc(N)nc(N)c2n1)c1ccc(C(=O)N[C@@H](CCC(=O)O)C(=O)O)cc1` (racemic) [Amethopterin (R,S)]: 80.3 and 83.6.
Take `CSc1ccc2c(c1)N(CCC1CCCCN1C)c1ccccc1S2` (stereo not given) [Thioridazine hydrochloride]: the gametocyte viability was 87.7 (concentration: 1 µM) and 30.1 (active) (concentration: 10 µM).
The matching figures for `CCN(CC)CCCC(C)Nc1c2ccc(Cl)cc2nc2ccc(OC)cc12` (stereo not given) [Quinacrine dihydrochloride dihydrate]: 113 and 44.5 (active).
For `C[C@@H](O)[C@H]1C(=O)N2C(C(=O)O)=C(SCCNC=N)C[C@H]12` [Imipenem] the same measures were 88.8 and 87.5.
On to `CCN[C@H]1C[C@H](C)S(=O)(=O)c2sc(S(N)(=O)=O)cc21` [Dorzolamide hydrochloride], for which the gametocyte viability was 80.2 (concentration: 1 µM) and 87.2 (concentration: 10 µM).
On to `CC(C)(Oc1ccc(CCNC(=O)c2ccc(Cl)cc2)cc1)C(=O)O` [Bezafibrate], for which the gametocyte viability is, setting by setting: (concentration: 1 µM) 98.6; (concentration: 10 µM) 97.
For `Cc1cc(C(=O)NNCc2ccccc2)no1` [Isocarboxazid] the same measures were 98.7 and 85.
With `Cn1nnc2c(C(N)=O)ncn2c1=O` [Temozolomide], the gametocyte viability (concentration: 1 µM) was 86.9 and the gametocyte viability (concentration: 10 µM) was 88.1.
For `Cc1cc(C(C)(C)CC(C)(C)C)ccc1OCCOCC[N+](C)(C)Cc1ccccc1` [Methyl benzethonium chloride] the same measures were 88.6 and 6.6 (active).
For `O=C1CC[C@@H](C(=O)N2CSC[C@H]2C(=O)O)N1` [Pidotimod] the same measures were 83.8 and 81.2.
For `CCCCC(O)c1ccccc1` (stereo not given) [Fenipentol] the same measures were 82 and 82.9.
With `CC(C)(C)CC(C)(C)c1ccc(OCCOCC[N+](C)(C)Cc2ccccc2)cc1` [Benzethonium chloride], the gametocyte viability is 82.1 (concentration: 1 µM) and 9.32 (active) (concentration: 10 µM).
Consider `Nc1ccc(/N=N/c2ccccc2)c(N)n1` [Phenazopyridine hydrochloride], for which the gametocyte viability is 88.3 (concentration: 1 µM) and 48.1 (active) (concentration: 10 µM).
For `C[C@@H](O[C@H]1OCCN(Cc2n[nH]c(=O)[nH]2)[C@H]1c1ccc(F)cc1)c1cc(C(F)(F)F)cc(C(F)(F)F)c1` [Aprepitant] the same measures were 87.7 and 75.4.
For `CN/C(=N\CCSCc1nc[nH]c1C)NC#N` [Cimetidine] the same measures were 100 and 94.5.
The matching figures for `O=C1CC2(CCCC2)CC(=O)N1CCCCN1CCN(c2ncccn2)CC1` [Buspirone hydrochloride]: 83.9 and 65.7.
Consider `CN(C)CCCN1c2ccccc2Sc2ccc(C(F)(F)F)cc21` [Triflupromazine hydrochloride], for which the gametocyte viability by setting is: (concentration: 1 µM) 83.7; (concentration: 10 µM) 81.5.
With `CCOC(=O)O[C@]1(C(=O)OCCl)CC[C@H]2[C@@H]3CCC4=CC(=O)C=C[C@]4(C)[C@H]3[C@@H](O)C[C@@]21C` [Loteprednol etabonate], the gametocyte viability was 88.2 (concentration: 1 µM) and 85 (concentration: 10 µM).
The matching figures for `Cc1c(N(C)C)c(=O)n(-c2ccccc2)n1C` [Amidopyrine]: 99 and 95.3.
For `CCCc1nn(C)c2c(=O)[nH]c(-c3cc(S(=O)(=O)N4CCN(C)CC4)ccc3OCC)nc12` [Sildenafil] the same measures were 90.3 and 70.6.
With `Cc1cc(-n2c(=O)[nH]c(=O)n(C)c2=O)ccc1Oc1ccc(SC(F)(F)F)cc1` [Toltrazuril], the gametocyte viability is 86.4 (concentration: 1 µM) and 84.2 (concentration: 10 µM).
For `CC(C)NC[C@@H](O)COc1cccc2ccccc12` [(R)-Propranolol hydrochloride] the same measures were 93.4 and 89.
For the molecule `Clc1ccc2nsnc2c1NC1=NCCN1` [Tizanidine HCl], the gametocyte viability is 93.4 (concentration: 1 µM) and 98.4 (concentration: 10 µM).
For `C=C1C[C@H]2[C@@H]3C=C(C)C4=CC(=O)CC[C@]4(C)[C@H]3CC[C@]2(C)[C@@]1(OC(C)=O)C(C)=O` [Melengestrol acetate] the same measures were 85.4 and 87.2.
For `N=c1nc(N2CCCCC2)cc(N)n1O` [Minoxidil] the same measures were 102 and 96.
For `COCCc1ccc(OCC(O)CNC(C)C)cc1` (racemic) [Metoprolol-(+,-) (+)-tartrate salt], the gametocyte viability was 94 (concentration: 1 µM) and 94 (concentration: 10 µM).
Turning to `CCCCCCNC(=O)n1cc(F)c(=O)[nH]c1=O` [Carmofur], the gametocyte viability runs as follows: (concentration: 1 µM) 80.2; (concentration: 10 µM) 76.4.
Turning to `Cc1cccn2c(=O)c(-c3nnn[nH]3)cnc12` [Pemirolast potassium], the gametocyte viability was 80.6 (concentration: 1 µM) and 84.7 (concentration: 10 µM).
For the molecule `CN1CCCN=C1/C=C/c1cccc(O)c1` [Oxantel pamoate], the gametocyte viability was 80.4 (concentration: 1 µM) and 87.7 (concentration: 10 µM).
For `CC1(O)CCOC(=O)C1` (stereo not given) [Mevalonic-D, L acid lactone] the same measures were 86.7 and 93.8.
